What all share (test): MAPPIT interaction score (arbitrary units); higher = stronger binary interaction signal, active = hit call of the paper
For one experiment, the target named is AP-1mu. The settings on record: MAPPIT configuration: N-C; pair source set: screen_4. The method, then: (§1)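 MAPPIT in HEK293T cells: Drosophila bait and prey ORFs (from the FlyBi ORF collection) were co-transfected in quadruplicate, with two wells stimulated by erythropoietin. Interaction-dependent JAK-STAT activation was read out with a STAT-responsive firefly luciferase reporter. Positive calls use the 99th percentile of random reference set (RRS) scores within each batch […]. Batches Dvs01 and Dvs02 used the N-N configuration and Dvs04 the N-C configuration. Pairs come from FlyBi screens, CuraGen, DPiM, Finley Y2H, Lit-BM-16, Lit-BS-16 and RRS.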

In a further experiment the target is CG17377. Particulars: MAPPIT configuration: N-C; pair source set: screen_4. As to the method: as §1
For a further experiment, the target named is Mst87F. Particulars: MAPPIT configuration: N-N; pair source set: screen_2. As to the method:
as §1

The next experiment deals with lawc. The settings on record: MAPPIT configuration: N-C; pair source set: screen_3. As to the method: as §1
In a further experiment the target is HLH54F. The settings on record: MAPPIT configuration: N-N; pair source set: Curagen_low_conf. As to the method: as §1
For a further experiment, the target named is 14-3-3epsilon. The settings on record: MAPPIT configuration: N-N; pair source set: Lit-BM-16. The method, then:
as §1

In the next experiment the target is CG5174. Particulars: MAPPIT configuration: N-N; pair source set: Curagen_low_conf. The method, then:
as §1

Another experiment has as its target LamC. The settings on record: MAPPIT configuration: N-N; pair source set: DPIM. The method, then:
as §1

Another experiment concerns the target mon2. Particulars: MAPPIT configuration: N-N; pair source set: Curagen_low_conf. As to the method: as §1
The target of a further experiment is par-1. Particulars: pair source set: Lit-BM-16. The method, then:
as §1

The target in another experiment is sol. Particulars: MAPPIT configuration: N-N; pair source set: Curagen_low_conf. The method, then: as §1
Another experiment addresses tral. Particulars: MAPPIT configuration: N-N; pair source set: Lit-BS-16. As to the method:
as §1

The next experiment deals with 14-3-3zeta. Particulars: pair source set: Lit-BM-16. As to the method:
as §1

In the next experiment the target is yki. The settings on record: MAPPIT configuration: N-N; pair source set: Lit-BM-16. As to the method: as §1
The target of another experiment is 7B2. The settings on record: MAPPIT configuration: N-N; pair source set: Finley_Y2H. As to the method:
as §1

Another experiment addresses CG10591. Particulars: MAPPIT configuration: N-N; pair source set: Curagen_low_conf. As to the method: as §1
The target in the next experiment is CSN7. Particulars: MAPPIT configuration: N-N; pair source set: Lit-BM-16. As to the method: as §1
The target of a further experiment is PICK1. The settings on record: MAPPIT configuration: N-N; pair source set: screen_1. The method, then:
as §1

Unmarked numbers belong to inactive results.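 How the source made its calls: active = MAPPIT score above the 99th percentile of random reference set scores in the same batch; inactive = at or below it.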
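Further: HEK293T cells with Epo stimulation, STAT-responsive firefly luciferase reporter, fold induction versus unstimulated cells divided by the larger fold induction of two negative controls lacking either bait or prey.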

B1: spin (protein)
chain: MSLKHQKQSYQPLPTAAAMDNPAMIQSSGSSGSSSSEEGGSREDVANLSPLGLPTTYSSQQLMPSDTDSMEEERHRLRPHHHHHHPLGEHHHIPGIPPSAVVPSRLSSVGRSQWFTVTVLCFVNLINYMDRFTIAGVLTDVRNDFDIGNDSAGLLQTVFVISYMVCAPIFGYLGDRYSRPWIMAVGVGLWSTTTLLGSFMKQFGWFIAFRALVGIGEASYSTIAPTIISDLFVHDMRSKMLALFYFAIPVGSGLGYIVGSKTAHLANDWRWALRVTPILGIVAVFLILLIKDPVRGHSEGSHNLEATTYKQDIKALVRNRSFMLSTAGFTCVAFVAGALAWWGPSFIYLGMKMQPGNENIVQDDVAFNFGVITMLAGLLGVPLGSFLSQYLVKRYPTADPVICAFGLLVSAPLLTGACLLVNSNSVGTYALIFFGQLALNLNWAIVADILLYVVVPTRRSTAEAFQILISHALGDAGSPYLVGAISEAIMKHLHKNPSDSGLTTELRSMSQVAGSAISNATQVIAEATTSLMETARSSASQEYSDVEQFEGLQYALFSTSFVEVLGGIFFIFTACFIIKDKYNATRGLQDATAQQQQRDERGQIA
Regarding B1, the MAPPIT interaction score with AP-1mu was 2.01; in the experiment with CG17377 it was 1.62; in the experiment with Mst87F, 2.13; with lawc, 1.7.

B2: TfIIB (protein)
chain: MASTSRLDNNKVCCYAHPESPLIEDYRAGDMICSECGLVVGDRVIDVGSEWRTFSNEKSGVDPSRVGGPENPLLSGGDLSTIIGPGTGSASFDAFGAPKYQNRRTMSSSDRSLISAFKEISSMADRINLPKTIVDRANNLFKQVHDGKNLKGRSNDAKASACLYIACRQEGVPRTFKEICAVSKISKKEIGRCFKLTLKALETSVDLITTADFMCRFCANLDLPNMVQRAATHIAKKAVEMDIVPGRSPISVAAAAIYMASQASEHKRSQKEIGDIAGVADVTIRQSYKLMYPHAAKLFPEDFKFTTPIDQLPQM
Consider B2, for which the MAPPIT interaction score was 1.05 in the experiment with AP-1mu and -0.376 with HLH54F.

B3: 14-3-3zeta (protein)
chain: MSTVDKEELVQKAKLAEQSERYDDMAQAMKSVTETGVELSNEERNLLSVAYKNVVGARRSSWRVISSIEQKTEASARKQQLAREYRERVEKELREICYEVLGLLDKYLIPKASNPESKVFYLKMKGDYYRYLAEVATGDARNTVVDDSQTAYQDAFDISKGKMQPTHPIRLGLALNFSVFYYEILNSPDKACQLAKQAFDDAIAELDTLNEDSYKDSTLIMQLLRDNLTLWTSDTQGDEAEPQEGGDN
Turning to B3, the MAPPIT interaction score with 14-3-3epsilon was 3.94 (active); with CG5174, 0.738; in the experiment with LamC it was 0.222; in the experiment with mon2, 0.305; in the experiment with par-1 (MAPPIT configuration: N-C), -0.258; in the experiment with par-1 (MAPPIT configuration: N-N), -0.148. Further, the MAPPIT interaction score with sol was 1.59; with tral it was 0.0264.

B4: 14-3-3epsilon (protein)
chain: MTERENNVYKAKLAEQAERYDEMVEAMKKVASMDVELTVEERNLLSVAYKNVIGARRASWRIITSIEQKEENKGAEEKLEMIKTYRGQVEKELRDICSDILNVLEKHLIPCATSGESKVFYYKMKGDYHRYLAEFATGSDRKDAAENSLIAYKAASDIAMNDLPPTHPIRLGLALNFSVFYYEILNSPDRACRLAKAAFDDAIAELDTLSEESYKDSTLIMQLLRDNLTLWTSDMQAEEVDPNAGDGEPKEQIQDVEDQDVS
Regarding B4, the MAPPIT interaction score in the experiment with 14-3-3zeta (MAPPIT configuration: N-C) was 1.51; in the experiment with 14-3-3zeta (MAPPIT configuration: N-N) it was 4.99 (active); in the experiment with par-1 (MAPPIT configuration: N-C), -0.702; in the experiment with par-1 (MAPPIT configuration: N-N), -0.144; with yki it was 0.198.

B5: CSN4 (protein)
chain: MAANYGISTAALRSQLMGLINFTGTHKDQADKYRQLLKTVLTNTGQELIDGLRLFVEAIVNEHVSLVISRQILNDVGSELSKLPDDLSKMLSHFTLEKVNPRVISFEEQVAGIRFHLANIYERNQQWRDAATVLVGIPLETGQKQYSVECKLGTYLKIARLYLEDNDSVQAELFINRASLLQAETNSEELQVLYKVCYARVLDYRRKFIEAAQRYNELSYRKIVDQGERMTALKKALICTVLASAGQQRSRMLATLFKDERCQHLPAYGILEKMYLERIIRRSELQEFEALLQDHQKAATSDGSSILDRAVFEHNLLSASKLYNNITFEELGALLDIPAVKAEKIASQMITEGRMNGHIDQISAIVHFENRELLPQWDRQIQSLCYQVNSIIEKISVAEPDWMDNLN
In the case of B5, the MAPPIT interaction score is -0.195 with 7B2, 0.0604 in the experiment with CG10591, 4.26 (active) in the experiment with CSN7 and 2.03 with PICK1.

The values are drawn from the supplement of paper PMC10105736.
